# Measured values as given in PubChem BioAssay (NCATS).
# Values joined by “and” are separate entries in the source; they are usually repeats but may differ in a detail not shown here. Identical values can stand only once. Records with an inconclusive call do not appear. Active and inactive are the calls of the source. Unless noted, calls follow the shape of the dose curve; as a rule, active = well fitted curve in the direction sought with a large enough effect; inconclusive = small, poorly fitted or top-dose-only effect, or another doubt; inactive = no such curve, though single readings can be large; an effect the other way counts as inactive or inconclusive.
# How the values were obtained:
# [1] = target: Tyrosine-protein kinase Yes (Homo sapiens) (UniProt P07947); test: qHTS for small molecule inhibitors of Yes1 kinase: Primary Screen (AID 686947);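 also: plate controls were DMSO with enzyme for no effect and no-enzyme DMSO wells for full effect; nearly all actives have a fitted effect of over 60% in size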
# Summary of the method: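 Yes1 (4 nM) preincubated 20 min with compound, then 60 min room-temperature reaction with 0.1 mM ATP and 0.3 mg/mL poly(E4Y) in pH 7.5 Tris, 10 mM MgCl2. ADP measured by ADP-Glo luminescence, normalised to enzyme/no-enzyme controls.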
# [2] = qHTS for small molecule inhibitors of Yes1 kinase: Counter Assay (AID 686950);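 also: no kinase present so only ADP-Glo detection of a fixed ADP amount is tested; luminescence from ADP-Glo reporting ADP in a fixed ATP and ADP mixture; 0% = DMSO wells with ATP plus ADP and -100% = ATP-only wells without ADP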
# Summary of the method: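 Luminescence read-out from ADP-Glo quantifies a fixed ADP amount (0.02 mM ADP with 0.08 mM ATP) after 60 min at room temperature; signal is normalized between DMSO wells with ATP/ADP and with 0.1 mM ATP alone.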
# [3] = qHTS for compounds that reverse cellular toxicity of Amyloid beta (A-beta) peptide in yeast: LOPAC Validation Assay (AID 720559);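 also: plate controls were DMSO for no effect and equimolar ferric chloride plus clioquinol rescue for full effect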
# Summary of the method: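 Medium dispensed, compounds pinned, A-beta yeast suspension added; plates held at 30 C for 48 hr; absorbance measured at 600 nm to gauge growth; values scaled between DMSO and FeCl3/clioquinol (equimolar) controls.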
# [4] = qHTS for Activators of Parkin Expression: LOPAC Validation Assay (NLuc Reporter) (AID 720572;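 also: 0% = DMSO and 100% = positive control compound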)
# Summary of the method: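 Parkin promoter-driven FLuc/NLuc neuronal reporter cells; 24 h plating, 7-pt dose response, 24 h at 37 C/5% CO2; FLuc then NanoLuc reagent, 10 min each, luminescence; DMSO/positive control normalized.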
# [5] = target: T1, Hexokinase-4 (Homo sapiens) + Glucokinase regulatory protein (Homo sapiens) (UniProt P35557+Q14397); test: qHTS assay for inhibitors of recombinant human GCK-GKRP interaction: Diaphorase-coupled assay (AID 743205)
# Summary of the method: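 25 mM Hepes pH 7.6, 5 mM glucose, 0.4 mM ATP, 4 U/ml G6PDH; 10 nM each GST-GCK/FLAG-GKRP. Kinetic fluorescence read, 1/min × 30 min. Normalized: DMSO ± enzyme = max/min.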
# [6] = target: T1, Hexokinase-4 (Homo sapiens) + Glucokinase regulatory protein (Homo sapiens); test: qHTS assay for inhibitors of recombinant human GCK-GKRP interaction: ADP-Glo assay (AID 743206);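 also: plate controls were DMSO plus enzyme for no effect and no enzyme for full effect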
# Summary of the method: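 GST-GCK and FLAG-GKRP (15 nM each in the dispensed mix, with 2 uM S6P) react with 0.4 mM ATP and 5 mM glucose (final) in Hepes pH 7.6 for 60 min at room temperature. ADP is measured by ADP-Glo luminescence.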
# [7] = target: T1, Hexokinase-4 (Homo sapiens) + Glucokinase regulatory protein (Homo sapiens); test: qHTS assay for inhibitors of recombinant human GCK-GKRP interaction: HTRF assay (AID 743207);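 also: 0% = DMSO with GCK present and -100% = DMSO wells lacking GCK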
# Summary of the method: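 5 nM GST-GCK + 5 nM FLAG-GKRP + 2 uM S6P, pH 7.1 buffer (25 mM Hepes, 2 mM MgCl2, 25 mM KCl, 1 mM DTT, Tween/BSA); pin-transferred cpd; anti-FLAG XL665/anti-GST K; 60 min RT; HTRF.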
# [8] = qHTS Assay for Identifying Gametocytocidal Compounds (AID 743244); also: potency is read from the fitted curve at half-maximal effect;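 as to max response: % is scaled to controls: 0 for no effect and ±100 for the full control effect; actives lower the fluorescent signal which means gametocytes are killed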; conditions: P. falciparum 3D7 stage III-V gametocytes, alamarBlue, 72 h; max response: stronger effect = lower value
# Summary of the method: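 In this qHTS viability screen, late-stage 3D7 gametocytes are incubated with compound for 72 h, then with alamarBlue for 24 h; reduced resorufin fluorescence marks killing.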
# [9] = qHTS profiling for inhibitors of Plasmodium falciparum (DD2) proliferation (AID 743323; call rule not given here); conditions: lower = more inhibition; at 28.7 µM (top of the series) unless noted
# Summary of the method: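 Parasite DNA quantified by SYBR Green fluorescence (ex 485, em 535 nm) after saponin/Triton lysis and overnight dark incubation. Cultures: 0.3% parasitemia, 2.5% hematocrit, 72 h, 37 C; data scaled between DMSO and 0.29 uM artemisinin.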
# [10] = qHTS profiling for inhibitors of Plasmodium falciparum (HB3) proliferation (AID 743324); conditions: Plasmodium falciparum HB3 blood-stage proliferation; at 28.7 µM (top of the series) unless noted;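 also: 100% = DMSO vehicle wells and 0% = artemisinin-treated control wells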
# Summary of the method: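 P. falciparum HB3 grown in erythrocytes (0.3% parasitemia, 2.5% hematocrit final) with compound for 72 h at 37 C, 5% CO2. Parasite DNA detected by SYBR Green after saponin/triton lysis overnight; normalized to 0.29 uM artemisinin and DMSO.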
# [11] = qHTS profiling of the MIPE4 collection as inhibitors of Plasmodium falciparum (3D7) proliferation (AID 743344; call rule not given here;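 also: scaled between DMSO vehicle wells and 0.29 µM artemisinin as full inhibition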); conditions: P. falciparum 3D7 in erythrocytes, SYBR Green DNA fluorescence, 72 h; at 28.5 µM (top of the series) unless noted
# Summary of the method: (§1)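 Erythrocytes infected with P. falciparum (0.3% parasitemia, 2.5% hematocrit) incubated with compounds 72 h at 37 C, 5% CO2. Lysis with saponin/Triton buffer containing SYBR Green I, overnight at room temperature in the dark; DNA fluorescence (485/535 nm) normalised to 0.29 uM artemisinin and DMSO.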
# [12] = qHTS profiling of the MIPE4 collection as inhibitors of Plasmodium falciparum (DD2) proliferation (AID 743345; call rule not given here); conditions: P. falciparum Dd2 in erythrocytes, SYBR Green DNA, 72 h; at 28.5 µM (top of the series) unless noted
# Summary of the method: as §1
# [13] = qHTS profiling of the MIPE4 collection as inhibitors of Plasmodium falciparum (DD2) proliferation (Rep 2) (AID 743346; call rule not given here); conditions: P. falciparum Dd2 in erythrocytes, SYBR Green DNA, 72 h; at 28.5 µM (top of the series) unless noted
# Summary of the method: as §1
# [14] = qHTS profiling of the MIPE4 collection as inhibitors of Plasmodium falciparum (HB3) proliferation (AID 743347; call rule not given here;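 also: plate controls were DMSO vehicle wells for no effect and artemisinin wells for full effect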); conditions: P. falciparum HB3 in erythrocytes, SYBR Green DNA, 72 h; at 28.5 µM (top of the series) unless noted
# Summary of the method: as §1
# [15] = High-throughput drug toxicity screening in the BPDCN cell line Gen2.2 (AID 1224824; call rule not given here;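 also: cells exposed to compounds for 48 h before reading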); conditions: Gen2.2 BPDCN cells; at 45.8 µM (top of the series) unless noted
# Summary of the method: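 Seed 500 exponentially growing Gen2.2 cells/well; add compounds by pin tool; incubate 48 h, 37 °C, 5% CO2; add CellTiter-Glo, 15 min RT; read luminescence. % activity vs DMSO (100%) and bortezomib (0%).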
# [16] = target: Peroxisome proliferator-activated receptor alpha (Homo sapiens) (UniProt Q07869); test: qHTS assay for small molecule agonists of the peroxisome proliferator-activated receptor alpha (PPARalpha) signaling pathway (AID 651778); conditions: PathHunter PPARalpha complementation, chemiluminescence, 6 h; stronger effect = higher value; also: % of control where 0% means no effect
# Summary of the method: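 Chemiluminescence from complemented enzyme reported PPARalpha activation in cells after 6 hr of compound treatment at 37 C. The detection reagent was incubated for 60 min at room temperature, and compounds were scored as agonists.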
# [17] = target: Nuclear receptor ROR-gamma (Homo sapiens) (UniProt P51449); test: qHTS assay for small molecule antagonists of the retinoid-related orphan receptor gamma (ROR-gamma) signaling pathway (AID 651802);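 also: CHO cells with doxycycline-induced ROR-gamma expression; luciferase reporter luminescence driven by ROR response element; % is scaled to controls: 0 for no effect and ±100 for the full control effect; nearly all actives have a fitted effect of over 60% in size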
# Summary of the method: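 CHO, TET-inducible ROR + RORE-LUC reporter, 1536-well qHTS. Compound pinned, doxycycline added, 16hr 37C/5% CO2. ONE-Glo, 30 min RT, luminescence; signal drop scored as antagonism.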
# [18] = qHTS assay for small molecule agonists of the antioxidant response element (ARE) signaling pathway measured by Nrf2-dependant transcriptional activity (AID 720636; active = well fitted curve in the direction sought with a large enough effect in the repeat runs; an effect the other way counts as inactive or inconclusive; also: % of control where 0% means no effect)
# Summary of the method: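 Quantitative HTS format in HepG2 cells stably expressing an ARE-luciferase reporter; 16 hr compound treatment at 37 C, luciferase signal detected with ONE-Glo.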
# [19] = qHTS assay for small molecule agonists of the antioxidant response element (ARE) signaling pathway measured by Nrf2-dependant transcriptional activity - cell viability counter screen (AID 720653; active = well fitted curve in the direction sought with a large enough effect in the repeat runs; an effect the other way counts as inactive or inconclusive; also: % is scaled to controls: 0 for no effect and ±100 for the full control effect); conditions: ARE-bla HepG2 viability, CellTiter-Glo ATP luminescence, 16 h; max response: stronger effect = lower value
# Summary of the method: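 Cytotoxicity counter screen: intracellular ATP quantified by CellTiter-Glo luminescence in the same ARE-bla HepG2 plates, after 16 h compound exposure and a 2 h beta-lactamase substrate step.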
# [20] = qHTS assay for cell viability of HEK293 cells (AID 743288); conditions: ATP luminescence (CellTiter-Glo), 18 h; max response: stronger effect = lower value; also: % is scaled to controls: 0 for no effect and ±100 for the full control effect; nearly all actives have a fitted effect of over 50% in size
# Summary of the method: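 HEK293 parental, 2,000 cells/well; ≥5 h pre-incubation 37 C; pintool compound addition; 18 h, 37 C; CellTiter-Glo 30 min RT; luminescence read.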
# T1 sequence (P35557 whole entry, looked up): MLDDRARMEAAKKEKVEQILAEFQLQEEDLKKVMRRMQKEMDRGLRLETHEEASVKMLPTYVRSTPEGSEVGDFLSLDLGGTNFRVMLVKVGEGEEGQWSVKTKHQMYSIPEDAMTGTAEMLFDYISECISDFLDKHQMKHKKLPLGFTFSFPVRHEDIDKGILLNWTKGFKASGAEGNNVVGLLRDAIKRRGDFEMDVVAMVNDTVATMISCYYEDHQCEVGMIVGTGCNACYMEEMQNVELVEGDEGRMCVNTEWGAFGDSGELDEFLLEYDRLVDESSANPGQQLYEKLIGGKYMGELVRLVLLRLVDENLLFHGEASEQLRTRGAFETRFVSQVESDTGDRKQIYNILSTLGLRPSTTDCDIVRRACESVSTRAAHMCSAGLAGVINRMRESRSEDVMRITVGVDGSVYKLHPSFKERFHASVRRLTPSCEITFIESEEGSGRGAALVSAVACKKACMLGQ
# T1 sequence (Q14397 whole entry, looked up): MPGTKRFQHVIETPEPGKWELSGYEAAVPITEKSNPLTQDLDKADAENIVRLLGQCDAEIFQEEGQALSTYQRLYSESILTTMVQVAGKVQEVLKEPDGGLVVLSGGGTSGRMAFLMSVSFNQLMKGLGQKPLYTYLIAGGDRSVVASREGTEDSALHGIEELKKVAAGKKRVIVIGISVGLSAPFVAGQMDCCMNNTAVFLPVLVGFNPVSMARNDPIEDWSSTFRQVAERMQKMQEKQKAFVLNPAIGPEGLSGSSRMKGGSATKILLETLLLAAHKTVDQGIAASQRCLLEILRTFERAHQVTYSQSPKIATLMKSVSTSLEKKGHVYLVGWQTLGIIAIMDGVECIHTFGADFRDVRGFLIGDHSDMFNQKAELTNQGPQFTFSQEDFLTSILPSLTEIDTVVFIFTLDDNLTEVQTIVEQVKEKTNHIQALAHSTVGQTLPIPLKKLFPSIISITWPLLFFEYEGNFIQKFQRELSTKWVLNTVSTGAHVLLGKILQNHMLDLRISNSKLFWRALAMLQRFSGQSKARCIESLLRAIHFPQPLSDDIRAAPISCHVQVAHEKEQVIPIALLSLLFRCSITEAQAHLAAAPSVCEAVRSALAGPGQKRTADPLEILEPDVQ
# Chain of Peroxisome proliferator-activated receptor alpha (Homo sapiens) (Q07869 whole entry, looked up): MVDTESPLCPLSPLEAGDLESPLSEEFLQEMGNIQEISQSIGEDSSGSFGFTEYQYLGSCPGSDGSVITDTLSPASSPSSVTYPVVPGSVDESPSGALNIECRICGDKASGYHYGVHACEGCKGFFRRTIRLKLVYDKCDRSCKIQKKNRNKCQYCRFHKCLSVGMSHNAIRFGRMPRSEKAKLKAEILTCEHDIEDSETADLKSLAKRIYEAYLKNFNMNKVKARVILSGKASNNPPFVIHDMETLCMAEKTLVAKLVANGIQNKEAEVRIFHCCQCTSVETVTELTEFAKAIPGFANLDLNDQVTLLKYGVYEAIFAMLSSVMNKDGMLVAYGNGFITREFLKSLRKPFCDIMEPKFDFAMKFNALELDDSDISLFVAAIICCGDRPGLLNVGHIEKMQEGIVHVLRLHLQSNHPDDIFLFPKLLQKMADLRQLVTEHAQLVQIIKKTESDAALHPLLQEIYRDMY
# Chain of Tyrosine-protein kinase Yes (Homo sapiens) (P07947 whole entry, looked up): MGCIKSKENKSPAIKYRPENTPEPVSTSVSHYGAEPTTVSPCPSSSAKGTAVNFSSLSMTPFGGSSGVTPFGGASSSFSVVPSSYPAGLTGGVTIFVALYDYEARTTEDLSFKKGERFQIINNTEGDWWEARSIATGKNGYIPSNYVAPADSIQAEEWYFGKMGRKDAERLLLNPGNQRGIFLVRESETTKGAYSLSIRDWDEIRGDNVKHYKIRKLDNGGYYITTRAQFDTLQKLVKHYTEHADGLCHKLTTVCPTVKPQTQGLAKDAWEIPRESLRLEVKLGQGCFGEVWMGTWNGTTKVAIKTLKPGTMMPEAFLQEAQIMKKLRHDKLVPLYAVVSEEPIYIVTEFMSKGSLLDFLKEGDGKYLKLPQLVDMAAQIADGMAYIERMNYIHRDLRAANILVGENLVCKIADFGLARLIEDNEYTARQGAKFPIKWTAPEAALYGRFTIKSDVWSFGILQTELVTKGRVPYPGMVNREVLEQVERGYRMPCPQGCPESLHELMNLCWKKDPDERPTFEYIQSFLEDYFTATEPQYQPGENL
# Chain of Nuclear receptor ROR-gamma (Homo sapiens) (P51449 whole entry, looked up): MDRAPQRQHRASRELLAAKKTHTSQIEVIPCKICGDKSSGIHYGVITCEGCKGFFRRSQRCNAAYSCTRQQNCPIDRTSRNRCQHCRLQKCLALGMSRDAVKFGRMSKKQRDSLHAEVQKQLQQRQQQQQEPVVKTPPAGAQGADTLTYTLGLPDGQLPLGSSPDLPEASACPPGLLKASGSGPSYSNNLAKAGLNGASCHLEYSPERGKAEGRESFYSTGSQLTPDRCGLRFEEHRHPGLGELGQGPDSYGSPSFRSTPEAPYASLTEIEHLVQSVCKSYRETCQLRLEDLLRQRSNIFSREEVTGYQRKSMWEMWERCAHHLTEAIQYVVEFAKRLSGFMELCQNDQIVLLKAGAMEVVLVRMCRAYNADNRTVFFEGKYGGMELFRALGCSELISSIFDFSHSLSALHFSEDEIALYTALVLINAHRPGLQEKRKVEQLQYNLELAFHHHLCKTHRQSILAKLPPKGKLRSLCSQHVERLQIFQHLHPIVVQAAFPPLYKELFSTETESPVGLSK
smiles,measurement,setting,value
Cc1cccc(C#Cc2ccccc2)n1,Potency,[1],inactive
same,outcome,[2],inactive
same,outcome,[3],inactive
same,outcome,[4],inactive
same,outcome,[5],inactive
same,outcome,[6],inactive
same,outcome,[7],inactive
same,max response,[8],7.87% (inactive)
same,"activity, percent of control",[9],85.7%
same,"remaining proliferation (% of control), lower = more inhibition",[10],75.6%
same,"parasite growth, % of DMSO control",[11],23.9%
same,"parasite growth remaining, % of DMSO control (lower = more inhibition)",[12],98.6%
same,"parasite growth, % of control (lower = inhibition)",[13],36.6%
same,"growth, % of control",[14],42%
same,"cell viability, % of control (lower = more cytotoxic)",[15],40.7%
Cc1ccc(NC(=O)c2ccc(CN3CCN(C)CC3)cc2)cc1Nc1nccc(-c2cccnc2)n1,outcome,[2],inactive
same,Potency,[8],12.6 µM (active)
same,"activity, percent of control",[9],7.63%
same,"parasite growth, % of DMSO control",[11],6.13%
same,"parasite growth remaining, % of DMSO control (lower = more inhibition)",[12],10.8%
same,"parasite growth, % of control (lower = inhibition)",[13],24.1%
same,"growth, % of control",[14],4.5%
same,"cell viability, % of control (lower = more cytotoxic)",[15],308%
CCCc1cc(=O)[nH]c(=S)[nH]1,max response,[16],-4.59% (inactive) and -0.354% (inactive)
same,outcome,[17],inactive
same,Potency,[18],inactive
same,max response,[19],-7.93% (inactive) and 7.26% (inactive)
same,max response,[8],1.36% (inactive)
same,max response,[20],-1.41% (inactive) and 0.952% (inactive)
same,"parasite growth, % of DMSO control",[11],95.4%
same,"parasite growth remaining, % of DMSO control (lower = more inhibition)",[12],93.3%
same,"parasite growth, % of control (lower = inhibition)",[13],78.2%
same,"growth, % of control",[14],103%
same,"cell viability, % of control (lower = more cytotoxic)",[15],62.4%
CCCS(=O)c1ccc2nc(NC(=O)OC)[nH]c2c1 (configuration not stated),"cell viability, % of control (lower = more cytotoxic)",[15],32.3%
CC(=O)O[C@H]1C(=O)[C@@]2(C)C([C@H](OC(=O)c3ccccc3)[C@]3(O)C[C@H](OC(=O)[C@H](O)[C@@H](NC(=O)c4ccccc4)c4ccccc4)C(C)=C1C3(C)C)[C@]1(OC(C)=O)CO[C@@H]1C[C@@H]2O (some centres not stated),outcome,[3],inactive
same,outcome,[4],inactive
same,outcome,[5],inactive
same,outcome,[6],inactive
same,outcome,[7],inactive
same,"parasite growth, % of DMSO control",[11],5.85%
same,"parasite growth remaining, % of DMSO control (lower = more inhibition)",[12],14.4%
same,"parasite growth, % of control (lower = inhibition)",[13],11.8%
same,"growth, % of control",[14],4.22%
same,"cell viability, % of control (lower = more cytotoxic)",[15],17%
Cc1c(OCC(F)(F)F)ccnc1CS(=O)c1nc2ccccc2[nH]1 (configuration not stated),outcome,[4],inactive
same,outcome,[5],inactive
same,outcome,[6],inactive
same,outcome,[7],inactive
same,"cell viability, % of control (lower = more cytotoxic)",[15],595%
NC(=NCc1ccccc1)NC(=O)c1nc(Cl)c(N)nc1N,outcome,[3],inactive
same,outcome,[4],inactive
same,outcome,[5],inactive
same,outcome,[6],inactive
same,outcome,[7],inactive
same,Potency,[8],23.5 µM (active)
same,"activity, percent of control",[9],10.1% [at 18.4 µM]
same,"parasite growth, % of DMSO control",[11],103%
same,"parasite growth remaining, % of DMSO control (lower = more inhibition)",[12],98.4%
same,"parasite growth, % of control (lower = inhibition)",[13],83.5%
same,"growth, % of control",[14],98.4%
same,"cell viability, % of control (lower = more cytotoxic)",[15],130%
Nc1nc(OCc2ccccc2)c2[nH]cnc2n1,outcome,[3],inactive
same,outcome,[4],inactive
same,outcome,[5],inactive
same,outcome,[6],inactive
same,outcome,[7],inactive
same,max response,[8],13.4% (inactive)
same,"cell viability, % of control (lower = more cytotoxic)",[15],56%
C=CCc1cc(OC)c(O)c(C(=O)NCCO)c1,max response,[8],-5.25% (inactive)
same,"cell viability, % of control (lower = more cytotoxic)",[15],134%
Nc1nc(N)c(N=O)c(OCC2CCCCC2)n1,outcome,[3],inactive
same,outcome,[4],inactive
same,outcome,[5],inactive
same,outcome,[6],inactive
same,outcome,[7],inactive
same,max response,[8],15% (inactive)
same,"parasite growth, % of DMSO control",[11],28%
same,"parasite growth remaining, % of DMSO control (lower = more inhibition)",[12],79.9%
same,"parasite growth, % of control (lower = inhibition)",[13],32.9%
same,"growth, % of control",[14],36.5%
same,"cell viability, % of control (lower = more cytotoxic)",[15],18.1%
